Data published in the supplement of paper PMC8975748.
Where a name gives a salt, the structure may show the parent alone.

The molecules below were run on Saccharomyces cerevisiae BY4741 SeMeCo community (assay: z-score of subpopulation abundance vs DMSO median, subpopulation auxotrophic for HM; higher = larger share of this subpopulation than in DMSO controls). Conditions: 10 µM; 24 h; SM minimal medium; subpopulation (auxotrophy): HM.
Method in brief: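 Scoring was based on each subpopulation's abundance, expressed as a z-score against the vehicle-well median. A Saccharomyces cerevisiae BY4741 community with four plasmids, each restoring one auxotrophy and encoding a distinct fluorescent protein, was pre-grown overnight to OD600 1.0, diluted to 0.3, and added at 70 µl to 384-well plates acoustically predosed with library drugs (10 µM final). It then grew 24 h in minimal SM medium before paraformaldehyde fixation and automated confocal microscopy, with single-auxotroph fluorescent strains setting thresholds and autofluorescence correction.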

Compound | z-score of subpopulation abundance
CC(C)NC(=N)NC(=N)Nc1ccc(Cl)cc1 [Proguanil] | 0.11
Nc1nc(O)c2ncn(CCC(CO)CO)c2n1 [Penciclovir] | 0.31
C=CC(C)(O)CCC=C(C)C (stereo unspecified) [Linalool] | -0.25
O=C(N[C@H](CO)[C@H](O)c1ccc([N+](=O)[O-])cc1)C(Cl)Cl [Chloramphenicol] | -0.25
CCCN1CCCC[C@H]1C(=O)Nc1c(C)cccc1C [Ropivacaine] | -0.51
Cc1onc(-c2ccccc2)c1-c1ccc(S(N)(=O)=O)cc1 [Valdecoxib] | -0.77
CN1[C@@H]2CC[C@H]1C[C@@H](OC(=O)c1c[nH]c3ccccc13)C2 [Tropisetron] | 2.08
CC[C@H]1OC(=O)[C@H](C)[C@@H](O[C@H]2C[C@@](C)(OC)[C@@H](O)[C@H](C)O2)[C@H](C)[C@@H](O[C@@H]2O[C@H](C)C[C@H](N(C)C)[C@H]2O)[C@](C)(O)C[C@@H](C)/C(=N\OCOCCOC)[C@H](C)[C@@H](O)[C@]1(C)O [Roxithromycin] | 0.24
COc1ccccc1N1CCN(CCCNc2cc(=O)n(C)c(=O)n2C)CC1 [Urapidil HCl] | -0.81
C=C[C@H]1CN2CC[C@H]1C[C@H]2[C@H](O)c1ccnc2ccc(OC)cc12 [Quinine HCl Dihydrate] | -0.08
Cc1nc(=O)c2cc(CN(C)c3ccc(C(=O)N[C@@H](CCC(=O)O)C(=O)O)s3)ccc2[nH]1 [Raltitrexed] | -0.66
CC(C)Cc1ccc(C(C)C(=O)O)cc1 (stereo unspecified) [Ibuprofen Lysine] | -1.04
CN(C)CCc1c[nH]c2ccc(C[C@H]3COC(=O)N3)cc12 [Zolmitriptan] | -1.06
C[C@]12CC[C@@H]3c4ccc(O)cc4C[C@@H](CCCCCCCCC[S+]([O-])CCCC(F)(F)C(F)(F)F)[C@H]3[C@@H]1CC[C@@H]2O (stereo partly specified) [Fulvestrant] | 0.9
COc1ccc(NS(=O)(=O)c2ccc(N)cc2)nn1 [Sulfamethoxypyridazine] | -0.15
CNCCCN1c2ccccc2CCc2ccccc21 [Desipramine Hydrochloride] | 0.82
Oc1ccc([C@H]2COc3cc(O)ccc3C2)cc1 [Equol] | 0.47
Cc1[nH]c(=O)c(C#N)cc1-c1ccncc1 [Milrinone] | -0.67

Compound | z-score of subpopulation abundance
Cc1ccc(O)c([C@H](CCN(C(C)C)C(C)C)c2ccccc2)c1 [Tolterodine tartrate] | 0.62
CCN(CC)CCOC(=O)c1ccc(N)cc1 [Procaine] | -0.99
CCC(C)(Oc1ccc(C2(c3ccc(OC(C)(CC)C(=O)O)cc3)CCCCC2)cc1)C(=O)O (stereo unspecified) [Clinofibrate] | -0.03
CN(C)[C@@H]1C(=O)C(C(N)=O)=C(O)[C@@]2(O)C(=O)C3=C(O)c4c(O)ccc(Cl)c4[C@@H](O)[C@H]3C[C@@H]12 [Demeclocycline HCl] | -1
COc1cc2c(cc1OC)C(=O)C(CC1CCN(Cc3ccccc3)CC1)C2 (stereo unspecified) [Donepezil] | 0.52
CCn1cc(C(=O)O)c(=O)c2cc(F)c(N3CCNCC3)nc21 [Enoxacin] | -1.07
NC(=O)[C@@H]1CC[C@@H]2CN1C(=O)N2OS(=O)(=O)O [Avibactam sodium] | 0.85
CN1[C@@H]2CC[C@H]1C[C@@H](OC(c1ccccc1)c1ccccc1)C2 [Benztropine mesylate] | -0.56
C#C[C@]1(O)CC[C@H]2[C@@H]3CCC4=CCCC[C@@H]4[C@H]3CC[C@@]21C [Lynestrenol] | -0.19
CC(C)(C)C(=O)OCOC(=O)[C@@H]1N2C(=O)[C@@H](/N=C/N3CCCCCC3)[C@H]2SC1(C)C [Pivmecillinam hydrochloride] | -0.25
OC(c1ccccc1)(c1ccccc1)C12CC[N+](CCOCc3ccccc3)(CC1)CC2 [Umeclidinium bromide] | -0.29
OCc1ccccc1O[C@@H]1O[C@H](CO)[C@@H](O)[C@H](O)[C@H]1O [Salicin] | -0.68
CN(C)CCc1c[nH]c2ccc(Cn3cncn3)cc12 [Rizatriptan Benzoate] | 0.65
OCCN(CCO)c1nc(N2CCCCC2)c2nc(N(CCO)CCO)nc(N3CCCCC3)c2n1 [Dipyridamole] | 6.49
Cn1nnnc1SCC1=C(C(=O)O)N2C(=O)[C@@H](NC(=O)[C@H](OC=O)c3ccccc3)[C@H]2SC1 [Cefamandole nafate] | 0.71
CCC1(c2ccccc2)C(=O)NCNC1=O [Primidone] | 0.36
CCCCOc1cc(C(=O)OCCN(CC)CC)ccc1N [Oxybuprocaine HCl] | 0.19
C[N+]1(C)[C@@H]2CC[C@H]1C[C@@H](OC(=O)C(O)c1ccccc1)C2 (stereo partly specified) [Homatropine Methylbromide] | -0.7
